According to PubChem BioAssay AID1159580 (chemical genetic matrix, 2015):
About 2,000 (36%) of roughly 5,500 compounds were called active. About 18% were inconclusive and are not listed. No stated cut-off is given here; in the data, active means normalized growth mostly below about 0.91 (no sharp cut-off); inconclusive means no clear call, values can overlap the other calls; inactive means mostly above about 0.92. Some of the results follow.

Assay: chemical genetic growth profiling, strain panel (AID 1159580);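 further: tested at 20 µM; growth read once vehicle control cultures reached saturation at 30 °C; 1 = growth at the plate median or of vehicle wells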
Conditions: growth OD

Measured: normalized growth

CN1C2CC3C[C@H]1C(O3)C2O (some centres undefined)
inactive: S. cerevisiae deletion strains, locus YAL021C, strain ccr4, stronger effect = lower value 1.01 | S. cerevisiae deletion strains, locus YAL026C, strain drs2, stronger effect = lower value 1.02 | S. cerevisiae deletion strains, locus YAL030W, strain snc1, stronger effect = lower value 0.982 | S. cerevisiae deletion strains, locus YBL061C, strain skt5, stronger effect = lower value 1.02 | S. cerevisiae deletion strains, locus YBR009C, strain hhf1, stronger effect = lower value 1.03 | S. cerevisiae deletion strains, locus YBR021W, strain FUR4, stronger effect = lower value 0.99 | S. cerevisiae deletion strains, locus YBR023C, strain chs3, stronger effect = lower value 1.02 | S. cerevisiae deletion strains, locus YBR171W, strain sec66, stronger effect = lower value 1.03 | S. cerevisiae deletion strains, locus YBR229C, strain ROT2, stronger effect = lower value 1.01 | S. cerevisiae deletion strains, locus YBR231C, strain swc5, stronger effect = lower value 1.01 | S. cerevisiae deletion strains, locus YBR279W, strain paf1, stronger effect = lower value 1.01 | S. cerevisiae deletion strains, locus YCL011C, strain gbp2, stronger effect = lower value 1.02 | S. cerevisiae deletion strains, locus YCL016C, strain dcc1, stronger effect = lower value 1.02 | S. cerevisiae deletion strains, locus YCL029C, strain bik1, stronger effect = lower value 1.04 | S. cerevisiae deletion strains, locus YCL061C, strain MRC1, stronger effect = lower value 1.01 | S. cerevisiae deletion strains, locus YCL069W, strain vba3, stronger effect = lower value 1.01 | S. cerevisiae deletion strains, locus YCR088W, strain abp1, stronger effect = lower value 1.02 | S. cerevisiae deletion strains, locus YDL005C, strain med2, stronger effect = lower value 1.02 | S. cerevisiae deletion strains, locus YDL035C, strain GPR1, stronger effect = lower value 1.02 | S. cerevisiae deletion strains, locus YDL040C, strain nat1, stronger effect = lower value 0.997 | S. cerevisiae deletion strains, locus YDL074C, strain BRE1, stronger effect = lower value 1.04 | S. cerevisiae deletion strains, locus YDL101C, strain DUN1, stronger effect = lower value 1.01 | S. cerevisiae deletion strains, locus YDL185W, strain tfp1, stronger effect = lower value 1.04 | S. cerevisiae deletion strains, locus YDL192W, strain arf1, stronger effect = lower value 1.04 | S. cerevisiae deletion strains, locus YDR001C, strain nth1, stronger effect = lower value 1.02 | S. cerevisiae deletion strains, locus YDR069C, strain doa4, stronger effect = lower value 0.971 | S. cerevisiae deletion strains, locus YDR101C, strain arx1, stronger effect = lower value 1.03 | S. cerevisiae deletion strains, locus YDR137W, strain rgp1, stronger effect = lower value 1.02 | S. cerevisiae deletion strains, locus YDR159W, strain sac3, stronger effect = lower value 0.964 | S. cerevisiae deletion strains, locus YDR162C, strain NBP2, stronger effect = lower value 1.01 | S. cerevisiae deletion strains, locus YDR195W, strain ref2 0.995 | S. cerevisiae deletion strains, locus YDR297W, strain sur2, stronger effect = lower value 0.958 | S. cerevisiae deletion strains, locus YDR318W, strain mcm21, stronger effect = lower value 1.03 | S. cerevisiae deletion strains, locus YDR334W, strain swr1, stronger effect = lower value 1.02 | S. cerevisiae deletion strains, locus YDR335W, strain msn5, stronger effect = lower value 0.982 | S. cerevisiae deletion strains, locus YDR388W, stronger effect = lower value 1.03 | S. cerevisiae deletion strains, locus YDR392W, strain spt3, stronger effect = lower value 0.985 | S. cerevisiae deletion strains, locus YDR502C, strain sam2, stronger effect = lower value 1.02 | S. cerevisiae deletion strains, locus YEL003W, strain gim4, stronger effect = lower value 1.02 | S. cerevisiae deletion strains, locus YEL037C, strain rad23, stronger effect = lower value 1.02 | S. cerevisiae deletion strains, locus YEL061C, strain CIN8 (second series), stronger effect = lower value 1.03 | S. cerevisiae deletion strains, locus YEL061C, strain CIN8, stronger effect = lower value 1.01 | S. cerevisiae deletion strains, locus YER015W, strain faa2, stronger effect = lower value 1.01 | S. cerevisiae deletion strains, locus YER016W, strain bim1, stronger effect = lower value 1.01 | S. cerevisiae deletion strains, locus YER110C, stronger effect = lower value 1.04 | S. cerevisiae deletion strains, locus YER111C, strain swi4, stronger effect = lower value 1.02 | S. cerevisiae deletion strains, locus YER155C, strain BEM2 (second series), stronger effect = lower value 0.994 | S. cerevisiae deletion strains, locus YER155C, strain BEM2, stronger effect = lower value 1 | S. cerevisiae deletion strains, locus YER167W, strain BCK2, stronger effect = lower value 1.01 | S. cerevisiae deletion strains, locus YFR010W, strain ubp6, stronger effect = lower value 1.03 | S. cerevisiae deletion strains, locus YGL078C, strain dbp3, stronger effect = lower value 1.02 | S. cerevisiae deletion strains, locus YGL086W, strain mad1, stronger effect = lower value 1 | S. cerevisiae deletion strains, locus YGL167C, strain pmr1, stronger effect = lower value 1.02 | S. cerevisiae deletion strains, locus YGL173C, strain kem1, stronger effect = lower value 1.02 | S. cerevisiae deletion strains, locus YGL227W, strain vid30, stronger effect = lower value 1.01 | S. cerevisiae deletion strains, locus YGL240W, strain doc1, stronger effect = lower value 0.972 | S. cerevisiae deletion strains, locus YGL248W, strain PDE1, stronger effect = lower value 1.01 | S. cerevisiae deletion strains, locus YGL253W, strain hxk2, stronger effect = lower value 1.01 | S. cerevisiae deletion strains, locus YGR078C, strain PAC10, stronger effect = lower value 1.02 | S. cerevisiae deletion strains, locus YGR135W, strain pre9, stronger effect = lower value 1.02 | S. cerevisiae deletion strains, locus YGR252W, strain gcn5, stronger effect = lower value 1.02 | S. cerevisiae deletion strains, locus YHR013C, strain ard1, stronger effect = lower value 1.01 | S. cerevisiae deletion strains, locus YHR027C, strain rpn1, stronger effect = lower value 1 | S. cerevisiae deletion strains, locus YHR030C, strain SLT2, stronger effect = lower value 1.01 | S. cerevisiae deletion strains, locus YHR079C, strain IRE1 (second series), stronger effect = lower value 1.03 | S. cerevisiae deletion strains, locus YHR094C, strain hxt1, stronger effect = lower value 1.03 | S. cerevisiae deletion strains, locus YHR129C, strain ARP1, stronger effect = lower value 1 | S. cerevisiae deletion strains, locus YHR142W, strain chs7, stronger effect = lower value 1.04 | S. cerevisiae deletion strains, locus YHR200W, strain rpn10, stronger effect = lower value 1.02 | S. cerevisiae deletion strains, locus YIL066C, strain RNR3, stronger effect = lower value 1.01 | S. cerevisiae deletion strains, locus YIL073C, strain SPO22, stronger effect = lower value 1.08 | S. cerevisiae deletion strains, locus YIL125W, strain kgd1, stronger effect = lower value 1.02 | S. cerevisiae deletion strains, locus YIR030C, strain dcg1, stronger effect = lower value 1.03 | S. cerevisiae deletion strains, locus YJL092W, strain hpr5, stronger effect = lower value 1.02 | S. cerevisiae deletion strains, locus YJL095W, strain BCK1 (second series), stronger effect = lower value 0.985 | S. cerevisiae deletion strains, locus YJL095W, strain BCK1, stronger effect = lower value 1.01 | S. cerevisiae deletion strains, locus YJL115W, strain asf1, stronger effect = lower value 1.03 | S. cerevisiae deletion strains, locus YJL129C, strain trk1, stronger effect = lower value 1.04 | S. cerevisiae deletion strains, locus YJL134W, strain LCB3, stronger effect = lower value 1.01 | S. cerevisiae deletion strains, locus YJL154C, strain vps35, stronger effect = lower value 1.01 | S. cerevisiae deletion strains, locus YJL164C, strain tpk1, stronger effect = lower value 0.999 | S. cerevisiae deletion strains, locus YJL166W, strain qcr8, stronger effect = lower value 0.996 | S. cerevisiae deletion strains, locus YJL168C, strain set2, stronger effect = lower value 1.02 | S. cerevisiae deletion strains, locus YJL187C, strain SWE1 (second series), stronger effect = lower value 1.01 | S. cerevisiae deletion strains, locus YJL187C, strain SWE1, stronger effect = lower value 0.969 | S. cerevisiae deletion strains, locus YJR043C, strain POL32, stronger effect = lower value 0.999 | S. cerevisiae deletion strains, locus YJR075W, strain HOC1, stronger effect = lower value 1.01 | S. cerevisiae deletion strains, locus YKL009W, strain mrt4, stronger effect = lower value 1.02 | S. cerevisiae deletion strains, locus YKL068W, stronger effect = lower value 1.03 | S. cerevisiae deletion strains, locus YKL085W, strain MDH1 (second series), stronger effect = lower value 1.01 | S. cerevisiae deletion strains, locus YKL085W, strain MDH1, stronger effect = lower value 1.01 | S. cerevisiae deletion strains, locus YKL160W, strain elf1, stronger effect = lower value 1 | S. cerevisiae deletion strains, locus YKL190W, strain CNB1, stronger effect = lower value 1.01 | S. cerevisiae deletion strains, locus YKR001C, strain vps1, stronger effect = lower value 1.03 | S. cerevisiae deletion strains, locus YKR026C, strain gcn3, stronger effect = lower value 1.01 | S. cerevisiae deletion strains, locus YKR091W, strain srl3, stronger effect = lower value 1.01 | S. cerevisiae deletion strains, locus YLL001W, strain dnm1, stronger effect = lower value 1.03 | S. cerevisiae deletion strains, locus YLL026W, stronger effect = lower value 1.01 | S. cerevisiae deletion strains, locus YLL041C, strain sdh2, stronger effect = lower value 0.997 | S. cerevisiae deletion strains, locus YLR027C, strain aat2, stronger effect = lower value 0.975 | S. cerevisiae deletion strains, locus YLR039C, strain RIC1, stronger effect = lower value 1.07 | S. cerevisiae deletion strains, locus YLR058C, strain SHM2, stronger effect = lower value 1.01 | S. cerevisiae deletion strains, locus YLR102C, strain apc9, stronger effect = lower value 1.04 | S. cerevisiae deletion strains, locus YLR221C, strain rsa3, stronger effect = lower value 1.01 | S. cerevisiae deletion strains, locus YLR258W, strain gsy2, stronger effect = lower value 0.983 | S. cerevisiae deletion strains, locus YLR262C, strain YPT6 (second series), stronger effect = lower value 1.05 | S. cerevisiae deletion strains, locus YLR262C, strain YPT6, stronger effect = lower value 1.08 | S. cerevisiae deletion strains, locus YLR268W, strain sec22, stronger effect = lower value 1.03 | S. cerevisiae deletion strains, locus YLR320W, strain mms22, stronger effect = lower value 1.02 | S. cerevisiae deletion strains, locus YLR330W, strain CHS5, stronger effect = lower value 1.01 | S. cerevisiae deletion strains, locus YLR342W, strain FKS1 (second series), stronger effect = lower value 1 | S. cerevisiae deletion strains, locus YLR342W, strain FKS1, stronger effect = lower value 1.01 | S. cerevisiae deletion strains, locus YLR357W, strain rsc2, stronger effect = lower value 1.03 | S. cerevisiae deletion strains, locus YLR370C, strain arc18, stronger effect = lower value 0.979 | S. cerevisiae deletion strains, locus YLR371W, strain rom2, stronger effect = lower value 1.02 | S. cerevisiae deletion strains, locus YLR384C, strain iki3, stronger effect = lower value 1 | S. cerevisiae deletion strains, locus YLR418C, strain cdc73, stronger effect = lower value 1.03 | S. cerevisiae deletion strains, locus YML016C, strain PPZ1, stronger effect = lower value 1.02 | S. cerevisiae deletion strains, locus YML032C, strain rad52, stronger effect = lower value 1.02 | S. cerevisiae deletion strains, locus YML120C, strain ndi1, stronger effect = lower value 1.03 | S. cerevisiae deletion strains, locus YML124C, strain tub3, stronger effect = lower value 1.03 | S. cerevisiae deletion strains, locus YMR058W, strain fet3, stronger effect = lower value 1.02 | S. cerevisiae deletion strains, locus YMR078C, strain ctf18, stronger effect = lower value 1.03 | S. cerevisiae deletion strains, locus YMR125W, strain sto1, stronger effect = lower value 1.01 | S. cerevisiae deletion strains, locus YMR129W, stronger effect = lower value 0.986 | S. cerevisiae deletion strains, locus YMR205C, strain PFK2, stronger effect = lower value 0.974 | S. cerevisiae deletion strains, locus YMR223W, strain ubp8, stronger effect = lower value 1.03 | S. cerevisiae deletion strains, locus YMR231W, strain pep5, stronger effect = lower value 0.988 | S. cerevisiae deletion strains, locus YMR307W, strain GAS1, stronger effect = lower value 0.99 | S. cerevisiae deletion strains, locus YNL067W, strain RPL9B, stronger effect = lower value 1 | S. cerevisiae deletion strains, locus YNL071W, strain lat1, stronger effect = lower value 1.02 | S. cerevisiae deletion strains, locus YNL153C, strain GIM3, stronger effect = lower value 1.01 | S. cerevisiae deletion strains, locus YNL209W, strain ssb2, stronger effect = lower value 1.01 | S. cerevisiae deletion strains, locus YNL233W, strain BNI4, stronger effect = lower value 1.01 | S. cerevisiae deletion strains, locus YNL248C, strain rpa49, stronger effect = lower value 1.02 | S. cerevisiae deletion strains, locus YNL250W, strain rad50, stronger effect = lower value 1.03 | S. cerevisiae deletion strains, locus YNL271C, strain bni1, stronger effect = lower value 1.03 | S. cerevisiae deletion strains, locus YNL298W, strain CLA4, stronger effect = lower value 1.02 | S. cerevisiae deletion strains, locus YNL307C, strain MCK1, stronger effect = lower value 1.05 | S. cerevisiae deletion strains, locus YNL322C, strain KRE1 (second series), stronger effect = lower value 1.02 | S. cerevisiae deletion strains, locus YNR049C, strain mso1, stronger effect = lower value 0.982 | S. cerevisiae deletion strains, locus YNR052C, strain pop2, stronger effect = lower value 1.01 | S. cerevisiae deletion strains, locus YOL012C, strain htz1 1.37 | S. cerevisiae deletion strains, locus YOL147C, strain pex11, stronger effect = lower value 1.03 | S. cerevisiae deletion strains, locus YOR001W, strain rrp6, stronger effect = lower value 0.987 | S. cerevisiae deletion strains, locus YOR061W, strain CKA2, stronger effect = lower value 1.02 | S. cerevisiae deletion strains, locus YOR069W, strain VPS5, stronger effect = lower value 1.01 | S. cerevisiae deletion strains, locus YOR070C, strain gyp1, stronger effect = lower value 1.01 | S. cerevisiae deletion strains, locus YOR080W, strain dia2, stronger effect = lower value 1.02 | S. cerevisiae deletion strains, locus YOR083W, strain WHI5, stronger effect = lower value 1 | S. cerevisiae deletion strains, locus YOR106W, strain vam3, stronger effect = lower value 1.03 | S. cerevisiae deletion strains, locus YOR136W, strain idh2, stronger effect = lower value 1.03 | S. cerevisiae deletion strains, locus YOR144C, strain elg1, stronger effect = lower value 1.03 | S. cerevisiae deletion strains, locus YOR184W, strain ser1, stronger effect = lower value 1.04 | S. cerevisiae deletion strains, locus YOR265W, strain rbl2, stronger effect = lower value 1.01 | S. cerevisiae deletion strains, locus YOR270C, strain vph1, stronger effect = lower value 1.04 | S. cerevisiae deletion strains, locus YOR290C, strain snf2, stronger effect = lower value 0.99 | S. cerevisiae deletion strains, locus YOR316C, strain cot1, stronger effect = lower value 1.04 | S. cerevisiae deletion strains, locus YPL051W, strain arl3, stronger effect = lower value 1.01 | S. cerevisiae deletion strains, locus YPL078C, strain atp4, stronger effect = lower value 1.02 | S. cerevisiae deletion strains, locus YPL106C, strain sse1, stronger effect = lower value 0.995 | S. cerevisiae deletion strains, locus YPL240C, strain hsp82, stronger effect = lower value 0.997 | S. cerevisiae deletion strains, locus YPL241C, strain CIN2, stronger effect = lower value 1.01 | S. cerevisiae deletion strains, locus YPR119W, strain clb2, stronger effect = lower value 1.03 | S. cerevisiae deletion strains, locus YPR141C, strain kar3, stronger effect = lower value 1.04 | S. cerevisiae deletion strains, locus YPR163C, strain tif3, stronger effect = lower value 1.04 | S. cerevisiae deletion strains, locus YPR167C, strain met16, stronger effect = lower value 1.02 | S. cerevisiae deletion strains, strain wtn01, stronger effect = lower value 1.04 | S. cerevisiae strains, strain wild type, stronger effect = lower value 1.02
